Assay results: PubChem BioAssay AID1259415 (National Center for Advancing Translational Sciences (NCATS), 2018)
Among all 410,000 compounds or so, about 18,000 (4.4%) were called active. About 7% were inconclusive and are not listed. The sample as a whole holds a higher share of actives than the screen did. A number with no mark means an inactive call. No stated cut-off is given here; in the data, active means activity change below about -60%; inconclusive means no clear call, values can overlap the other calls; inactive means above about -39%.

assay: qHTS Assay for inhibitors of the human cytomegalovirus (HCMV); details: HFF cells, HCMV-luciferase reporter, 72 h; at 57.5 µM; active compounds read low
Excerpt: NCGC Assay Overview: Infection with human cytomegalovirus (HCMV) continues to pose significant threats for pregnant women and immunocompromised hosts. HCMV causes serious morbidity and mortality in transplant recipients, and congenital HCMV is the leading infectious cause of mental retardation and deafness in children. In the 1990s, the annual costs associated with the disease burden of congenital CMV were estimated at around $2 billion. A HCMV vaccine is not available yet and HCMV therapies result in intolerable side effects and emergence of drug resistant viruses. […] Towards this goal we have developed and characterized a luciferase HCMV reporter that was initially used in 96 well plates and then optimized to 1536-well plates for utilization in screening of the MLSMR collection, the NGCG diversity collection and the NCGC Pharmaceutical Collection of approved and investigational drugs.
NCGC Assay Protocol Summary:
This is a cell-based assay for HCMV inhibition in HFFs cells. The screening used 2 compound doses and the HCMV-luciferase at MOI of 1 PFU/cell. Cells were treated and infected with HCMV. At 72 h post infection cell lysates were collected and luciferase activity was determined using the Glomax-Multi + Detection System (Promega, Madison, WI). Data were normalized to the controls for basal activity (buffer only) and known HCMV inhibitors Salinmoycin.
1536-well assay protocol for the assay:
(1) Add 3 ul CMV/HFF cell culture. 1000 cells/well in DMEM nirmal media.
(2) Incubate 16 hr at 37C.
(3) Add 23 nl control compound, 10uM of Salinomycin.
(4) Add 23 nl compounds in DMSO solution.
(5) Add 3 ul CMV suspension. Final 1 puf/ul, Virus stock 2000pfu/ul
(6) Incubate 72 hrs at 37C.
(7) Add 4 ul OneGlo Luc Reagent.
(8) Incubate 5 min at room temperature.
On the % scale 0 is the no-effect control and ±100 the full control effect.

Row | SMILES | activity change, negative = inhibition
1 | COc1ccc(NC(=O)CSc2nccn2Cc2ccc3c(c2)OCO3)cc1 | 2.57%
2 | CCC(C)(O)C(=O)OC1C(=O)OC2CC3C(C)=CC(=O)C(O)C3(C)C3C4(O)OCC23C1C(C)C4O (stereo unspecified) | -96.7% (active)
3 | Cc1ccc(OCC(=O)OCc2cc(=O)n3nc(C4CC4)sc3n2)cc1 | -34%
4 | COc1ccc(S(=O)(=O)N2CC3ON=C(c4c(F)cccc4Cl)C3C2)cc1OC (stereo unspecified) | -7.48%
5 | CCOC(=O)c1c(S(=O)(=O)N2CCCC(C(=O)NCc3ccc(F)cc3)C2)c(C)n(CC)c1C (stereo unspecified) | -1.02%
6 | Cc1ccnc(NC(c2ccc(C(F)(F)F)cc2)c2ccc3cccnc3c2O)c1 (stereo unspecified) | -97.9% (active)
7 | CC(C)NS(=O)(=O)c1ccc(OCC(=O)Nc2ccc3c(c2)OCCO3)cc1 | -82.2% (active)
8 | COc1ccc(OCCCn2c(C3CC(=O)N(c4ccc(F)cc4)C3)nc3ccccc32)cc1 (stereo unspecified) | -13%
9 | COc1ccc(-c2nc3ccc(C(=O)NCc4ccc(C)cc4)cc3nc2-c2ccc(OC)cc2)cc1 | 13.2%
10 | CCCCCn1nnnc1C1c2ccccc2C(=O)N1Cc1ccco1 (stereo unspecified) | -25.7%
11 | CCc1nnc(SCc2nc(-c3cccc(C)c3)oc2C)c2cc3sc(C)cc3n12 | 22.7%
12 | Cc1ccc(S(=O)(=O)N2CCCCC2)cc1NC(=O)[C@@H]1CCCN1C(=O)c1cccs1 | 0%
13 | O=C(Nc1ccc(O)c(-c2nc3ccccc3o2)c1)c1ccc(-c2cccc(Cl)c2)o1 | 11.5%
14 | Cc1ccc(N2CC(C(=O)Nc3cc(Cl)ccc3-n3cncn3)CC2=O)cc1 (stereo unspecified) | 4.52%
15 | O=C(c1cnn(-c2ccc(F)cc2)c1-n1cccc1)N1CCN(c2ccc(F)cc2)CC1 | -8.43%
16 | Cc1ccc(-c2cnc(C3CC3)o2)cc1S(=O)(=O)Nc1cccc(C)c1C | -35%
17 | Cn1c(CCC(=O)OCC(=O)NCc2ccccc2Cl)nc(=O)c2ccccc21 | 14.9%
18 | CCOc1ccc(N2C(=O)Nc3ccccc3C2(O)C(=O)NCc2ccco2)cc1 (stereo unspecified) | 14.9%
19 | Cc1ccc2nc(C)c3c(c2c1)N(c1ccccc1)CC3 | -71.1% (active)

Row | SMILES | activity change, negative = inhibition
20 | O=C(Cn1c(=O)n(-c2ccc(F)cc2)c(=O)c2sc3ccccc3c21)NC1CCCC1 | -5.96%
21 | Cc1ccc(Nc2nnc(-c3ccc(C)c(S(=O)(=O)N4CCCCC4)c3)c3ccccc23)cc1 | -7.76%
22 | COc1ccc(-c2nc3nc(C)cc(C)n3c2Nc2c(C)cccc2C)cc1 | -8%
23 | CCOC(=O)C1C(C)C(C(C)(C)C)N(S(=O)(=O)c2ccc(C)cc2)C1c1ccccc1 (stereo unspecified) | -77.2% (active)
24 | CCN1C(=O)C(C(=O)NC(C)c2ccccc2)C2CC1(C)Oc1ccccc12 (stereo unspecified) | -37%
25 | N#Cc1ccccc1NC(=O)COc1c(Br)cc(Br)c2cccnc12 | 85.2%
26 | CCOC(=O)c1ccc(NC(=O)C2CC(=O)N(c3ccc(C(C)C)cc3)C2)cc1 (stereo unspecified) | 46.5%
27 | N=c1n(CCc2ccccc2)c2ccccc2n1Cc1ccccc1F | -70.6% (active)
28 | CCOC(=O)C1=C(c2ccccc2)O/C(=C(/C(=O)OC)C(F)(F)F)S1 | 34.3%
29 | CCOC(=O)N1CCC(NC(=O)c2cnn(-c3cccc(C)c3)c2C2CCN(C(=O)OC(C)(C)C)CC2)CC1 | 0% (active)
30 | COc1cc2c(cc1OC)C(COc1ccc(F)cc1)N(C(=O)c1ccccc1F)CC2 (stereo unspecified) | -11.8%
31 | O=C(COc1ccc2ccc(=O)oc2c1)NCC(O)c1ccccc1 (stereo unspecified) | -6.86%
32 | C/C(=N/NC(=O)c1ccn(C)n1)c1ccncc1 | 22.2%
33 | CC(C)n1ncc2c(C(=O)Nc3ccc(CC#N)cc3)cc(C3CC3)nc21 | 30.4%
34 | Cc1ccc(-c2cn3cc([N+](=O)[O-])ccc3n2)cc1 | -89.1% (active)
35 | COc1cc(C(=O)NCC(c2ccc(Cl)cc2)N2CCOCC2)cc(OC)c1OC (stereo unspecified) | 3.59%
36 | COC(=O)Cc1[nH]n(-c2nc3ccccc3s2)c(=O)c1C(C)=Nc1ccc(OC)cc1 | -94.3% (active)
37 | CN(Cc1ccccc1)C(=O)c1cc2c(=O)n(C)c3ccccc3c2s1 | 2.36%
38 | O=C(CNCc1ccc(Cl)cc1)Nc1cccc(C(=O)O)c1 | -4.42%

Row | SMILES | activity change, negative = inhibition
39 | Cc1nc2nc(SCC(=O)N(Cc3ccccc3)C(C)C)nn2c(C)c1Cc1ccccc1Cl | -0.509%
40 | O=C(c1cncc(Br)c1)N1CCN(c2ccc([N+](=O)[O-])cc2)CC1 | 25.9%
41 | COc1cc(C2C(C(=O)Nc3ccc(F)cc3)=C(C)Nc3nc(CCCO)nn32)cc(OC)c1OC (stereo unspecified) | 8.48%
42 | O=C(OCC(O)C(O)COC(=O)c1ccccc1)c1ccccc1 (stereo unspecified) | 4.04%
43 | CCOC(=O)N1CCN(C(=O)CSc2nc(C)nc3c2c(=O)n(C)c(=O)n3C)CC1 | -22.5%
44 | CCC(CC)C(=O)Nc1ccc(S(=O)(=O)Nc2nccs2)cc1 | -32.7%
45 | OC[C@@H]1CN(C2CCCC2)C[C@H](n2cnc3c(NC4CCC4)ncnc32)O1 | -6.08%
46 | COc1ccc(NC(=O)Cn2c(=O)n(CCC(C)C)c(=O)c3cccnc32)cc1Cl | -4.37%
47 | CCOC(=O)CNC(=O)c1cc2c(=O)n3cccc(C)c3nc2s1 | 9.74%
48 | COc1ccc(C(=O)Oc2cc(/C=N/NS(=O)(=O)c3ccc(C)cc3)ccc2OC)cc1 | -102% (active)
49 | Cc1cc(C)cc(OC(C)C(=O)Nc2nc3c(s2)CCCC3)c1 (stereo unspecified) | -26.6%
50 | O=C(Nc1ccc(OC(F)(F)F)cc1)C1CCCN(S(=O)(=O)c2ccc(Br)s2)C1 (stereo unspecified) | 6.14%
51 | O=C(NC1(C(F)(F)F)NC(=O)N(Cc2cccnc2)C1=O)c1ccccc1Cl (stereo unspecified) | -16%
52 | Cc1cc(NC(=O)COC(=O)COc2ccc(Cl)cc2C)c([N+](=O)[O-])cc1C | 26.5%
53 | Cc1ccc(CNC(=O)CSC2=Nc3ccccc3C3=NC(C)C(=O)N23)cc1 (stereo unspecified) | -13.2%
54 | CCn1nnc(NC(=O)c2cc(Cl)c(OC)c(Cl)c2)n1 | 16.3%
55 | Cn1ccc2cc(S(=O)(=O)N3CCCC(C(=O)NCc4ccccc4F)C3)ccc21 (stereo unspecified) | -1.65%
56 | CCOCCCNC(=O)c1c(NC(=O)c2nc(SC)ncc2Cl)sc2c1CCCC2 | 47.5%
